Results as given in the antibiotic and cytotoxicity screens of Wong et al. (2023).
Hit rate of the full screen: of about 39,000 compounds, about 1,500 (3.8%) were called active. The sample holds actives, similar compounds and a random draw of the others, so the mix is not that of the screen.

These compounds were tested on HSkMC (human skeletal muscle cells) (assay: cytotoxicity call (relative viability < 0.9)). Settings: 10 µM.

Compound | cytotoxicity call
CC1(C)CC[C@]2(C(=O)O[C@H]3O[C@@H](CO)[C@@H](O)[C@@H](O)[C@@H]3O)CC[C@]3(C)C(=CC[C@H]4[C@@]5(C)C[C@@H](O)[C@H](O[C@H]6O[C@H](C(=O)O)[C@@H](O)[C@@H](O)[C@@H]6O)C(C)(C)[C@@H]5CC[C@]43C)[C@@H]2C1 | inactive
CC[C@@H](C)c1ccc(NC(=O)c2cc3ccccc3o2)cc1 | inactive
COc1ccc2c3c([nH]c2c1)[C@@H](CO)N(C[C@]13CN(CC2CCCCC2)C1)C(=O)Nc1cccc(c1)F | active
C[C@@H]1CCCCO[C@H](CN(C)C(=O)C2CCCCC2)[C@H](C)CN([C@@H](C)CO)C(=O)c2cc(NS(=O)(=O)c3ccc(Cl)cc3)ccc2O1 | active
C[C@H]1CCCCO[C@@H](CN(C)Cc2ccc(C(=O)O)cc2)[C@@H](C)CN([C@@H](C)CO)C(=O)c2cc(NC(=O)c3ccccc3)ccc2O1 | inactive
COc1ccc2c3c(n(c2c1)C)[C@H](CO)N(CC1CCOCC1)C[C@]13CCN(CC1)C(=O)c1cnccn1 | inactive
CO[C@H]1CN(C)C(=O)c2cc(NC(=O)c3ccccc3)ccc2OC[C@H](C)N(C(=O)CN(C)C)C[C@@H]1C | inactive
C[C@@H]1CN([C@H](C)CO)C(=O)Cc2cc(NS(=O)(=O)c3ccccc3)ccc2O[C@H]1CN(C)Cc1ccc(Oc2ccccc2)cc1 | inactive
COc1ccc(S(=O)(=O)N(C)C[C@@H]2Oc3ccc(NC(=O)c4ccncc4)cc3CC(=O)N([C@H](C)CO)C[C@H]2C)cc1 | inactive
CC(C)NC(=O)Nc1ccc2c(c1)CC(=O)N([C@@H](C)CO)C[C@H](C)[C@@H](CN(C)S(=O)(=O)c1ccc(Cl)cc1)O2 | inactive
C[C@@H]1CCCCO[C@@H](CN(C)Cc2ccc(Cl)c(Cl)c2)[C@@H](C)CN([C@H](C)CO)C(=O)c2cc(NC(=O)CCCN(C)C)ccc2O1 | inactive
C[C@@H]1CN([C@@H](C)CO)C(=O)c2cccc(NC(=O)Nc3cccc4ccccc34)c2O[C@H]1CN(C)S(=O)(=O)c1cccs1 | inactive
COc1ccc(NC(=O)N(C)C[C@@H]2Oc3ccc(NC(=O)CCCN(C)C)cc3CC(=O)N([C@H](C)CO)C[C@H]2C)cc1 | inactive
C[C@@H]1CCCCO[C@@H](CN(C)C(=O)Nc2ccccc2)[C@@H](C)CN([C@H](C)CO)C(=O)c2cc(NC(=O)c3ccccc3)ccc2O1 | inactive
C[C@H]1CCCCO[C@H](CN(C)S(=O)(=O)c2ccccc2)[C@@H](C)CN([C@@H](C)CO)C(=O)c2cc(NS(=O)(=O)c3cn(C)cn3)ccc2O1 | inactive
O=C(C[C@@H]1C[C@H]2c3cc(NS(=O)(=O)c4ccc(F)cc4)ccc3O[C@H]2[C@H](CO)O1)NCCN1CCCCC1 | inactive
COc1cc(NC(=O)c2cccc(-n3cc(NC(=O)Nc4cccc(C)c4)cn3)c2)cc(OC)c1OC | active
C[C@@H]1CN([C@@H](C)CO)C(=O)c2cccc(NC(=O)Nc3ccc(C(F)(F)F)cc3)c2O[C@@H]1CN(C)C(=O)Nc1ccc(C(F)(F)F)cc1 | active
Cc1noc(C)c1S(=O)(=O)Nc1ccc2c(c1)C(=O)N([C@@H](C)CO)C[C@H](C)[C@@H](CN(C)Cc1ccc(Cl)c(Cl)c1)OCCCC[C@H](C)O2 | inactive
C[C@@H]1CCCCO[C@H](CN(C)C(=O)C2CCCCC2)[C@@H](C)CN([C@H](C)CO)C(=O)c2cc(NS(=O)(=O)c3ccc(Cl)cc3)ccc2O1 | inactive

Compound | cytotoxicity call
COc1ccc2[nH]cc(CCNC(C)=O)c2c1 | inactive
CO[C@H]1O[C@H](CO)[C@@H](OC(=O)Nc2cccc(F)c2)[C@@H]2OC(=O)[C@H](Cc3cccc(Br)c3)C/C=C/C[C@@H](Cc3cccc(Br)c3)C(=O)O[C@@H]12 | inactive
C[C@@H]1CN([C@@H](C)CO)C(=O)c2cc(NC(=O)Nc3ccc(F)cc3)ccc2O[C@@H]1CN(C)Cc1ccc(-c2ccccc2)cc1 | active
C[C@@H]1CN([C@@H](C)CO)C(=O)Cc2cc(NC(=O)Nc3cccc4ccccc34)ccc2O[C@@H]1CN(C)S(=O)(=O)c1cccs1 | inactive
c1nc(N2CCOCC2)nc(N2CCOCC2)n1 | inactive
C[C@H](O)C1=C[C@]2(CC[C@@H]3C(C(=O)O)=CO[C@@H](O[C@@H]4O[C@H](CO)[C@@H](O)[C@H](O)[C@H]4O)[C@@H]32)OC1=O | inactive
COc1ccc(CN(C)C[C@@H]2OCCCC[C@H](C)Oc3ccc(NC(=O)Nc4ccc(C(F)(F)F)cc4)cc3C(=O)N([C@@H](C)CO)C[C@H]2C)cc1 | active
Cc1ccccc1S(=O)(=O)N(C)C[C@@H]1Oc2ccc(NC(=O)Nc3cc(Cl)cc(Cl)c3)cc2CC(=O)N([C@@H](C)CO)C[C@@H]1C | active
CCOC(=O)[C@H]1C/C=C/C[C@H](C(=O)OCC)C(=O)O[C@H]2[C@@H](OC)O[C@H](CO)[C@@H](OC(=O)Nc3ccc(OC)cc3)[C@@H]2OC1=O | inactive
O=C(C[C@H]1CC[C@@H]2[C@H](COC[C@H](O)CN2C(=O)c2ccncc2)O1)NC1CCC1 | inactive
Cc1noc(C)c1NC(=O)Nc1ccc2c(c1)C(=O)N([C@@H](C)CO)C[C@@H](C)[C@H](CN(C)C(=O)NC1CCCCC1)OCCCC[C@H](C)O2 | inactive
C[C@]12CC[C@@H]3[C@]4(C=C[C@@]5(C=C4C(=O)c4cc6ccccc6s4)C[C@@H](O)CC[C@]35C)[C@@H]1CC[C@@]2(O)CN1CCC(n2c(=O)[nH]c3ccccc32)CC1 | inactive
COC[C@@H]1CNN1C(=O)c1cc(C)oc1C | inactive
C[C@H]1CN([C@@H](C)CO)C(=O)Cc2cc(NC(=O)Nc3cccc4ccccc34)ccc2O[C@H]1CN(C)C(=O)Nc1cccc2ccccc12 | inactive
Cc1ccc(S(=O)(=O)Nc2ccc3c(c2)CC(=O)N([C@@H](C)CO)C[C@@H](C)[C@@H](CN(C)Cc2ccc(Oc4ccccc4)cc2)O3)cc1 | inactive
C[C@@H]1CN([C@H](C)CO)C(=O)Cc2cc(NS(C)(=O)=O)ccc2O[C@H]1CN(C)C(=O)Nc1ccc2c(c1)OCO2 | inactive
CCC1C=C2C(=O)OC(=O)C2CC2=C(C(=O)OC2=O)C(OC(C)=O)C1CC (centres undefined) | inactive
COc1ccccc1CN(C)C[C@@H]1OCc2ccccc2-c2c(n(C)c3ccccc23)C(=O)N([C@H](C)CO)C[C@H]1C | inactive
C[C@@H]1CCCCO[C@H](CN(C)C(=O)c2ccccc2)[C@H](C)CN([C@H](C)CO)C(=O)c2cc(NC(=O)C3CCCCC3)ccc2O1 | inactive
C[C@H](CO)N1C[C@H](C)[C@@H](CN(C)Cc2ccc3c(c2)OCO3)Oc2ccc(NC(=O)Cn3cnnn3)cc2CC1=O | inactive

Compound | cytotoxicity call
Cc1ccc(S(=O)(=O)Nc2ccc3c(c2)C(=O)N([C@H](C)CO)C[C@H](C)[C@H](CN(C)Cc2ccc(C(F)(F)F)cc2)OCCCC[C@@H](C)O3)cc1 | inactive
O=C(O)/C=C\C(=O)Nc1cccc(C(=O)O)c1 | inactive
COc1ccc(S(=O)(=O)N(C)C[C@H]2Oc3ccc(NS(C)(=O)=O)cc3C(=O)N([C@@H](C)CO)C[C@H]2C)cc1 | inactive
Cc1ccc(S(=O)(=O)N(C)C[C@H]2Oc3ccc(NS(=O)(=O)c4c(C)noc4C)cc3CC(=O)N([C@H](C)CO)C[C@@H]2C)cc1 | inactive
C[C@H]1CCCCO[C@H](CN(C)C(=O)C2CCCCC2)[C@@H](C)CN([C@@H](C)CO)C(=O)c2cc(NC(=O)Nc3ccc(C(F)(F)F)cc3)ccc2O1 | active
CC(C)(O)CC(=O)NCCn1ccc2ncnc(Nc3ccc(Oc4cccc(C(F)(F)F)c4)c(Cl)c3)c21 | inactive
Cc1ccc(S(=O)(=O)N(C)C[C@H]2Oc3ccc(NC(=O)Nc4ccc(C(F)(F)F)cc4)cc3CC(=O)N([C@@H](C)CO)C[C@@H]2C)cc1 | inactive
CN1CCCN=C1C=Cc1cccc(O)c1.O=C(O)c1cc2ccccc2c(Cc2c(O)c(C(=O)O)cc3ccccc23)c1O | inactive
C=CCC[C@H](Cc1ccc(F)cc1)C(=O)OC[C@H](Cc1c[nH]c2ccccc12)NC(=O)[C@@H](CC=C)CC(=O)N(CCO)Cc1ccccc1 | active
Cc1ccc(Nc2ncc3c(n2)N(C)C(=O)N(c2cc(NC(=O)c4cccc(C(F)(F)F)c4)ccc2C)C3)cn1 | active
C[C@H](CO)N1C[C@H](C)[C@H](CN(C)S(C)(=O)=O)OCCCC[C@H](C)Oc2ccc(NS(=O)(=O)c3ccc(F)cc3)cc2C1=O | inactive
CN(C)C(=O)C[C@H]1CC[C@@H]2[C@@H](COc3ccc(NS(=O)(=O)c4cccc(F)c4)cc3C(=O)N2C)O1 | inactive
C[C@H](CO)N1C[C@H](C)[C@@H](CN(C)C(=O)c2cc(Cl)cc(Cl)c2)OCc2ccccc2-c2c(n(C)c3ccccc23)C1=O | active
Cc1cccc(C(=O)N2CCC[C@@H](Cn3cc(C(C)(C)N)nn3)C2)c1C | inactive
C[C@@H]1CN([C@@H](C)CO)C(=O)Cc2cc(NC(=O)Cn3cnnn3)ccc2O[C@H]1CN(C)C(=O)Nc1ccc(F)cc1 | inactive
COc1ccc(S(=O)(=O)Nc2ccc3c(c2)C(=O)N([C@H](C)CO)C[C@H](C)[C@H](CN(C)Cc2ccc(Cl)c(Cl)c2)OCCCC[C@@H](C)O3)cc1 | inactive
COc1cccc2c1C(=O)c1c(O)c3c(c(O)c1C2=O)CC(O)(C(=O)CO)CC3OC1CC(N)C(O)C(C)O1.Cl (centres undefined) | inactive
COc1ccc(CN(C)C[C@H]2Oc3ccc(NC(=O)Nc4cccc5ccccc45)cc3CC(=O)N([C@@H](C)CO)C[C@H]2C)cc1 | inactive
C[C@H](CO)N1C[C@H](C)[C@@H](CN(C)S(=O)(=O)c2cccs2)OCCCC[C@H](C)Oc2ccc(NS(=O)(=O)c3ccc(Cl)cc3)cc2C1=O | inactive
C[C@H](CO)N1C[C@H](C)[C@H](CN(C)C(=O)Nc2cccc3ccccc23)OCCCC[C@H](C)Oc2ccc(NS(C)(=O)=O)cc2C1=O | inactive
